This passage reports inhibition results from PubChem BioAssay AID434961 (Broad Institute, 2010).

Screen size: about 7,700 compounds; about 15 (0.2%) were called active. Roughly 6% stayed inconclusive and do not appear here. This is one part of a sample in which actives are shown more often than they occur. Unmarked numbers belong to inactive results.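 Rule for the calls: active = more than half of replicate wells with inhibition above about 18% (limit read from the data, passing the limit was not always enough); inconclusive = exactly half of replicate wells above that limit; inactive = fewer than half of replicates above it.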

For this experiment, the target named is Regulator of chromosome condensation (Homo sapiens) + GTP-binding nuclear protein Ran (Homo sapiens) + Importin subunit beta-1 (Homo sapiens) (UniProt P18754+P62826+Q14974). Kind of experiment: inhibitors of Ran–importin-beta complex formation, primary screen, biochemical, CFP-Ran/YFP-importin-beta FRET, RCC1, cell-free (AID 434961).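 Note: 0% = DMSO wells and 100% inhibition = RanGDP control wells on each plate.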 Conditions: hits give high values, concentration not given here.
On to `C[C@H](CO)N1C[C@H](C)[C@H](CN(C)C(=O)OCc2ccccc2)OCc2cn(nn2)CCCC1=O`, for which the inhibition was 1.83%.
In the case of `CC(C)NC(=O)N(C)C[C@@H]1Oc2c(NS(=O)(=O)c3ccccc3)cccc2C(=O)N([C@H](C)CO)C[C@H]1C`, the inhibition is 4.93%.
As for `Cc1noc(C)c1S(=O)(=O)Nc1cccc2c1O[C@H](CN(C)Cc1ccc3c(c1)OCO3)[C@H](C)CN([C@H](C)CO)C2=O`, the figure is -8.22%; as for `C[C@H]1CN([C@@H](C)CO)C(=O)c2cccc(NS(=O)(=O)c3cccs3)c2O[C@H]1CN(C)Cc1ccc(C(=O)O)cc1`, -1.12%; as for `C[C@@H]1CN([C@@H](C)CO)C(=O)Cc2cc(NS(=O)(=O)c3cn(C)cn3)ccc2O[C@H]1CN(C)S(=O)(=O)c1ccc(Cl)cc1`, -7.4%.
Then `C[C@H](CO)N1C[C@H](C)[C@H](CN(C)CC2CC2)Oc2c(NC(=O)c3ccc(-c4nccs4)cc3)cccc2C1=O`, with -0.371%; and `Cc1noc(C)c1S(=O)(=O)Nc1ccc2c(c1)CC(=O)N([C@H](C)CO)C[C@@H](C)[C@@H](CN(C)C(=O)NC(C)C)O2`, with -4.94%; and `C[C@@H]1CN([C@@H](C)CO)C(=O)Cc2cc(NC(=O)Nc3ccc4c(c3)OCO4)ccc2O[C@@H]1CN(C)CC1CC1`, with 2.45%.
As for `C[C@H](CO)N1C[C@H](C)[C@H](CN(C)S(=O)(=O)c2cn(C)cn2)OCCCC[C@H](C)Oc2ccc(NC(=O)CCCN(C)C)cc2C1=O`, the figure is 1.98%.
Take `C[C@H](CO)N1C[C@H](C)[C@@H](CN(C)S(=O)(=O)c2cccs2)Oc2ccc(NC(=O)Cc3ccccc3)cc2CC1=O`: the inhibition was 19.8% (active).
Regarding `C[C@@H]1CCCCO[C@H](CN(C)C)[C@@H](C)CN([C@H](C)CO)C(=O)c2cc(NC(=O)Cc3ccccc3)ccc2O1`, the inhibition is -1.13%.
Regarding `C[C@H](CO)N1C[C@H](C)[C@H](CN(C)C(=O)CCCN(C)C)OCCCC[C@H](C)Oc2ccc(NC(=O)Nc3cccc4ccccc34)cc2C1=O`, the inhibition was 2.28%.
Then `C[C@H]1CN([C@@H](C)CO)C(=O)Cc2cc(NC(=O)C3CC3)ccc2O[C@@H]1CN(C)C(=O)Nc1ccccc1`, with -14.8%.
Then `Cc1noc(C)c1S(=O)(=O)Nc1ccc2c(c1)CC(=O)N([C@@H](C)CO)C[C@@H](C)[C@H](CN(C)C(=O)Nc1ccc(F)cc1)O2`, with -0.469%; and `C[C@@H]1CN([C@H](C)CO)C(=O)Cc2cc(NC(=O)C3CC3)ccc2O[C@H]1CN(C)C`, with -6.15%; and `C[C@H]1CN([C@@H](C)CO)C(=O)c2cccc(NS(=O)(=O)c3cn(C)cn3)c2O[C@H]1CN(C)C`, with 31% (active).
As to `CNC[C@@H]1Oc2c(N)cccc2C(=O)N([C@H](C)CO)C[C@@H]1C`, the inhibition is -1.12%.
Turning to `CC(C)NC(=O)N(C)C[C@H]1OCCCC[C@H](C)Oc2ccc(NC(=O)CCCN(C)C)cc2C(=O)N([C@H](C)CO)C[C@@H]1C`, the inhibition is -1.47%.
Then `Cc1noc(C)c1S(=O)(=O)Nc1cccc2c1O[C@H](CN(C)C(=O)NC1CCCCC1)[C@H](C)CN([C@@H](C)CO)C2=O`, with -6.51%; and `C[C@@H]1CCCCO[C@H](CN(C)Cc2ccncc2)[C@H](C)CN([C@H](C)CO)C(=O)c2cc(NS(C)(=O)=O)ccc2O1`, with 0.0179%.
Then `Cc1noc(C)c1NC(=O)N(C)C[C@@H]1Oc2ccc(NC(=O)C3CC3)cc2CC(=O)N([C@@H](C)CO)C[C@H]1C`, with 3.34%; and `C[C@@H]1CN([C@H](C)CO)C(=O)c2cc(NS(=O)(=O)c3cn(C)cn3)ccc2O[C@H]1CN(C)C(=O)Nc1ccc2c(c1)OCO2`, with 0.416%; and `C[C@@H]1CCCCO[C@@H](CN(C)C(=O)C2CCCCC2)[C@@H](C)CN([C@@H](C)CO)C(=O)c2cc(NS(C)(=O)=O)ccc2O1`, with -4.64%.
Then `C[C@@H]1CN([C@@H](C)CO)C(=O)c2cc(NS(=O)(=O)c3cccs3)ccc2O[C@@H](C)CCCCO[C@@H]1CN(C)C`, with -3.73%.
As for `C[C@H](CO)N1C[C@H](C)[C@H](CN(C)C)Oc2c(NC(=O)Nc3ccc(C(F)(F)F)cc3)cccc2C1=O`, the inhibition is -2.27%.
Then `CNC[C@H]1Oc2c(cccc2N(C)C)C(=O)N([C@H](C)CO)C[C@H]1C`, with -1.15%; and `C[C@@H]1CCCCO[C@@H](CN(C)S(=O)(=O)c2ccccc2)[C@@H](C)CN([C@@H](C)CO)C(=O)c2cc(NS(C)(=O)=O)ccc2O1`, with 1.15%.
Then `C[C@@H]1CN([C@@H](C)CO)C(=O)c2cc(NC(=O)Nc3cccc4ccccc34)ccc2O[C@H]1CN(C)C(=O)Nc1cccc2ccccc12`, with -2.16%.
Turning to `C[C@@H]1CN([C@@H](C)CO)C(=O)c2cccc(NS(=O)(=O)c3cccs3)c2O[C@@H]1CN(C)Cc1ccc(C(=O)O)cc1`, the inhibition was -3.95%.
As for `C[C@@H]1CN([C@@H](C)CO)C(=O)c2cc(NC(=O)Nc3ccc4c(c3)OCO4)ccc2O[C@@H]1CN(C)Cc1ccc(C(=O)O)cc1`, the figure is -3.71%; as for `C[C@H]1CN([C@@H](C)CO)C(=O)c2cccc(NS(=O)(=O)c3ccc(Cl)cc3)c2O[C@H]1CN(C)S(=O)(=O)c1cn(C)cn1`, -0.913%.
Regarding `COc1ccc(NC(=O)N(C)C[C@@H]2Oc3ncc(C#Cc4ccccc4)cc3C(=O)N([C@H](C)CO)C[C@@H]2C)cc1`, the inhibition is 2.4%.
On to `C[C@H]1CN([C@@H](C)CO)C(=O)c2cccc(NS(=O)(=O)c3ccc(Cl)cc3)c2O[C@@H]1CN(C)C(=O)Nc1ccc(F)cc1`, for which the inhibition is 0.723%.
Take `C[C@@H]1CCCCO[C@H](CN(C)C(=O)C2CCCCC2)[C@H](C)CN([C@H](C)CO)C(=O)c2cc(NC(=O)Nc3ccccc3)ccc2O1`: the inhibition is 1.96%.
Regarding `C[C@H](CO)N1C[C@H](C)[C@H](CN(C)Cc2ccc3c(c2)OCO3)Oc2c(NC(=O)c3ccncc3)cccc2C1=O`, the inhibition was -1.01%.
In the case of `C[C@@H]1CN([C@@H](C)CO)C(=O)c2cc(NC(=O)C3CC3)ccc2O[C@@H]1CN(C)C(=O)Nc1ccccc1`, the inhibition was -1.01%.
For the compound `CC(C)NC(=O)Nc1ccc2c(c1)C(=O)N([C@H](C)CO)C[C@H](C)[C@@H](CN(C)Cc1ccc(C(=O)O)cc1)OCCCC[C@@H](C)O2`, the inhibition is 2.11%.
Regarding `C[C@H]1CN([C@@H](C)CO)C(=O)c2cccc(NS(=O)(=O)c3cn(C)cn3)c2O[C@@H]1CN(C)C`, the inhibition was 0.914%.
Then `C[C@H]1CCCCO[C@H](CN(C)Cc2ccc(C(=O)O)cc2)[C@@H](C)CN([C@@H](C)CO)C(=O)c2cc(NC(=O)Nc3ccc(F)cc3)ccc2O1`, with 5.7%.
As for `CNC[C@H]1Oc2c(NC(=O)Nc3c(C)noc3C)cccc2C(=O)N([C@@H](C)CO)C[C@H]1C`, the inhibition is 1.31%.
As for `C[C@@H]1CN([C@H](C)CO)C(=O)c2cc(NC(=O)c3ccncc3)ccc2O[C@@H]1CN(C)C`, the figure is 0.131%; as for `C[C@@H]1CCCCO[C@H](CN(C)C)[C@@H](C)CN([C@H](C)CO)C(=O)c2cc(NC(=O)Nc3ccc(F)cc3)ccc2O1`, 3.67%; as for `COc1ccc(CN(C)C[C@H]2Oc3c(NC(=O)Nc4c(C)noc4C)cccc3C(=O)N([C@H](C)CO)C[C@@H]2C)cc1`, 0.675%.
Then `C[C@@H]1CN([C@H](C)CO)C(=O)CCCn2cc(nn2)CO[C@@H]1CN(C)C(=O)Nc1ccc(N2CCCCC2)cc1`, with 10.6%; and `C[C@@H]1CCCCO[C@H](CN(C)C(=O)Nc2ccccc2)[C@@H](C)CN([C@H](C)CO)C(=O)c2cc(NC(=O)Cc3ccccc3)ccc2O1`, with 0.496%.
Then `C[C@@H]1CN([C@@H](C)CO)C(=O)c2cc(NS(=O)(=O)c3ccccc3)ccc2O[C@@H](C)CCCCO[C@H]1CN(C)Cc1ccncc1`, with -2.17%.
As to `C[C@H]1CN([C@@H](C)CO)C(=O)c2cccc(NC(=O)c3ccc(-c4nccs4)cc3)c2O[C@H]1CN(C)CC1CC1`, the inhibition was 1.58%.
Then `COc1ccc(S(=O)(=O)N(C)C[C@H]2Oc3ccc(NC(=O)Nc4ccc(C(F)(F)F)cc4)cc3CC(=O)N([C@@H](C)CO)C[C@@H]2C)cc1`, with 3.32%; and `C[C@@H]1CN([C@@H](C)CO)C(=O)c2cc(NC(=O)c3ccncc3)ccc2O[C@H]1CN(C)C(=O)Nc1ccccc1`, with 4.49%.
Then `CNC[C@H]1OCCCC[C@@H](C)Oc2ccc(N)cc2C(=O)N([C@H](C)CO)C[C@@H]1C`, with 7.03%; and `CNC[C@@H]1Oc2ccc(NC(=O)Nc3ccc4c(c3)OCO4)cc2CC(=O)N([C@@H](C)CO)C[C@@H]1C`, with -0.999%.
Then `C[C@H]1CN([C@@H](C)CO)C(=O)c2cccc(NC(=O)c3ccc(-c4nccs4)cc3)c2O[C@@H]1CN(C)C(=O)Nc1ccccc1`, with 0.856%; and `C[C@@H]1CN([C@H](C)CO)C(=O)c2cc(NS(=O)(=O)c3ccccc3)ccc2O[C@@H](C)CCCCO[C@@H]1CN(C)Cc1ccc2c(c1)OCO2`, with -2.27%.
As for `C[C@H](CO)N1C[C@H](C)[C@@H](CN(C)C(=O)Nc2ccc(F)cc2)Oc2c(NS(=O)(=O)c3ccc(Cl)cc3)cccc2C1=O`, the inhibition was 2.75%.
For `CC(C)NC(=O)N(C)C[C@@H]1OCCCC[C@H](C)Oc2ccc(NC(=O)CCC(F)(F)F)cc2C(=O)N([C@@H](C)CO)C[C@H]1C`, the inhibition is -1.88%.
As for `C[C@H](CO)N1C[C@H](C)[C@H](CN(C)C)Oc2ccc(NS(C)(=O)=O)cc2C1=O`, the figure is 4.53%.
